What all share (assay): NCI-60 one-dose screen, 48 h (100 = growth as untreated, 0 = no growth, -100 = all killed)
Assay [1] concerns NCI-H23 lung. Conditions: 10 µM unless noted.
The test system of assay [2] is NCI-H226 lung. The conditions noted are these: 10 µM unless noted.
Assay [3] deals with NCI-H322M lung. Conditions: 10 µM unless noted.
Assay [4] relates to HOP-62 NSCLC. The conditions noted are these: 10 µM unless noted.
Assay [5] deals with NCI-H460 lung. The conditions noted are these: 10 µM unless noted.
Assay [6] has as its system HOP-92 NSCLC. The conditions noted are these: 10 µM.
Assay [7] concerns A549/ATCC NSCLC. The conditions noted are these: 10 µM unless noted.
Assay [8] relates to 786-0 renal. Conditions: 10 µM unless noted.
For assay [9], the system named is COLO 205 colon. The conditions noted are these: 10 µM unless noted.
In assay [10] the test system is NCI-H522 lung. Conditions: 10 µM unless noted.

About 83,000 compounds went through this panel and 20% of them were active in at least one assay; those are over-represented in the sample as a whole.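 Cell lines were cultured in 96-well plates, exposed to a single compound concentration, and assessed for percent growth 48 hours later.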 Values without a mark were called inactive. Activity calls are given as the source filed them. The calls were made as follows: active = growth percent below 10; inactive = the rest.

Regarding `C=C(C)[C@@H]1CC[C@]2(C(=O)NCCCCCN(CCC#N)CCC#N)CC[C@]3(C)[C@H](CC[C@@H]4[C@@]5(C)CCC(=O)C(C)(C)[C@@H]5CC[C@]43C)[C@@H]12`, the growth in assay [1] was 95.3%; in [2], 92.8%; in assay [3], 116%; in assay [4], 82.6%; in assay [5] it was 87.5%; in assay [6], 97%. In addition, the growth is 90.9% in assay [7], 92% in assay [8] and 111% in [9].
For `COc1cc(/C=C/C(=O)c2ccc(NC(=O)CSc3nnc(-c4ccc(-c5nc6ccc(Cl)cc6[nH]5)cc4)o3)cc2)cc(OC)c1OC`, the growth is 101% in [1]; 104% in assay [2]; 99.6% in assay [3]; 89.8% in assay [4]; 98.7% in [5]; 115% in assay [6]. Further, the growth in [10] is 76.1%; in [8], 109%; in [9] it was 106%.
As to `CC1(C)CC[C@]23CC[C@]4(C)[C@H](CC[C@@H]5[C@@]6(C)CCCN(CO)C(C)(C)[C@@H]6CC[C@]54C)[C@H]2[C@H]1OC3`, the growth in assay [1] is 86.4%; in assay [2] it was 94.8%; in [3], 71.9%; in assay [4] it was 98.9%; in [5], 1.75% (active); in [6] it was 77.5%. Besides, the growth in [10] is 94.9%; in assay [8] it was 83.8%; in assay [9] it was 0.57% (active).
With `CCCCCc1ccc(S(=O)(=O)Nc2cc(-c3csc(NC(=O)CN4CCN(CCO)CC4)n3)ccc2OC)cc1`, the growth in assay [1] is 71.3%; in assay [2], 82.9%; in assay [3], 52.3%; in [4], 78.7%; in assay [5], -14% (active); in assay [6], 46.8%. Moreover, the growth in assay [10] is 45.7%; in assay [8], -51.5% (active); in assay [9] it was -21.4% (active).
`CCCCCc1ccc(S(=O)(=O)Nc2cccc(-c3csc(NC(=O)CNCCN(C)C)n3)c2)cc1`: the growth in assay [1] is 94.6%; in assay [2], 87.5%; in assay [3] it was 90.4%; in [4], 98.8%; in [5], 51.9%; in assay [6], 53%. Further, the growth in assay [10] is 91%; in [8], 61.6%; in [9], 74.6%.
Take `Cc1cc2nc(C(Cl)Cl)nc(-c3cccs3)n2n1`: the growth in [1] is 10.5%; in assay [2], 86.7%; in [3], -20.6% (active); in [4] it was -2.2% (active); in assay [5], -39% (active); in assay [6], -10.8% (active). Also, the growth in assay [10] is 46.8%; in [7] it was -23.5% (active); in assay [8] it was 77.5%; in assay [9] it was -44.3% (active).
Turning to `O=C(c1ccc(O)cc1)[C@@H]1CN[C@@]2(C(=O)Nc3ccccc32)[C@H]1c1ccc(F)cc1`, the growth in [1] was 94.5%; in assay [2], 96.2%; in assay [3] it was 99.7%; in assay [4], 99.5%; in assay [5], 111%; in [6], 101%. Further, the growth is 96.6% in assay [10], 110% in assay [8] and 116% in assay [9].
Turning to `O=C(O)c1cn(C2CC2)c2cc(N3CCN(C(=O)CN4C(=O)CSC4=O)CC3)c(F)cc2c1=O`, the growth was 103% in assay [1]; 101% in assay [2]; 101% in [3]; 75.8% in [4]; 107% in assay [5]; 104% in [6]. Further, the figures for the growth in [7], in assay [8] and in assay [9] were 93.5%, 94.1% and 113%, respectively.
Turning to `COc1cccc(/C=C(/C)c2ccc3cccc(OC)c3[o+]2)c1O`, the growth in assay [1] is 105%; in assay [2], 103%; in [3], 98.8%; in assay [4], 106%; in assay [5] it was 102%; in assay [6] it was 91%. Moreover, the growth in [10] was 93.6%; in [7], 102%; in assay [8], 98.5%; in assay [9], 118%.
With `CCN1CCN(Cc2ccc(C(=O)Nc3ccc(C)c(Oc4ccc(-c5[nH]nc6ncnc(N)c56)cc4)c3)cc2C(F)(F)F)CC1`, the growth in assay [1] was 93.2%; in [2], 85.8%; in assay [3], 99%; in assay [4] it was 103%; in assay [5], 106%; in assay [6], 70.3%. Also, the growth in assay [10] is 101%; in assay [7], 96.6%; in assay [8], 69.4%; in [9], 56.7%.
In the case of `Oc1[nH]c2ccccc2c1Nn1c(N=N/C=c2/ccc3c(c2)C=NN=3)n[nH]c1=S`, the growth was 89.6% in [1]; 93.9% in assay [2]; 107% in assay [3]; 75.6% in assay [4]; 110% in assay [5]; 76.6% in [6]. Besides, the growth is 99.9% in assay [7], 96.7% in assay [8] and 30.9% in assay [9].
Turning to `Clc1cccc(/C=N/Nc2nc(N/N=C/c3cccc(Cl)c3Cl)nc(N3CCCCC3)n2)c1Cl`, the growth in [1] is 99.7%; in assay [2], 97.5%; in assay [3], 90%; in assay [4], 98.2%; in assay [5], 33.8%; in [6] it was 86.2%. Further, the growth in assay [10] is 76.6%; in assay [7] it was 55.6%; in assay [8], 102%; in assay [9], 90.3%.
Take `N#Cc1c(-c2cccs2)cc(-c2cnccn2)nc1SCC(=O)Nc1ccc(Br)cc1`: the growth was 74.8% in assay [1]; 81.5% in [2]; 88.5% in assay [3]; 71.3% in assay [4]; 70.6% in assay [5]; 98.6% in assay [6]. Also, the growth in [7] is 72.3%; in assay [8], 80.9%; in assay [9], 96.4%.
As to `CC1(C)CC[C@]2(C(=O)O)CC[C@]3(C)C(=CC[C@@H]4[C@@]5(C)CC/C(=N\OCCC#N)C(C)(C)[C@@H]5CC[C@]43C)[C@@H]2C1`, the growth in assay [1] is 98%; in [2] it was 98%; in assay [3], 111%; in [4], 79.2%; in assay [5] it was 93.7%; in [6] it was 123%. Also, the figures for the growth in assay [7], in assay [8] and in assay [9] were 93.7%, 80.8% and 111%, respectively.
Turning to `COc1cc(-c2nn(C(C)(C)C)cc2-c2ccnc(NCCCNS(=O)(=O)c3ccc(C)cc3)n2)ccc1Cl`, the growth in assay [1] was 84.1%; in assay [2], 70.9%; in assay [3], 86%; in assay [4], 70.8%; in assay [5], 86.7%; in assay [6], 70.2%. Moreover, the results for the growth in [7], in assay [8] and in assay [9] were 59.7%, 83.2% and 107%, respectively.
`CNC(=O)c1cc(-n2ccc3cc(NC(=O)Nc4ccc(N5CCOCC5)c(C(F)(F)F)c4)ccc32)ccn1`: the growth was 50.4% in assay [1]; 73.6% in assay [2]; 75.5% in assay [3]; 55.7% in assay [4]; 34.3% in assay [5]; 56% in assay [6]. Also, the growth in assay [7] is 36.4%; in assay [8] it was 13.6%; in [9], 26.4%.
Regarding `CS(=O)(=O)Nc1cc(-c2ccc3ncc(C#N)c(NCc4ccccc4)c3c2)cnc1Cl`, the growth in assay [1] is 0.346% (active); in assay [2], -9.59% (active); in assay [3], 16.5%; in [4], 2.7% (active); in assay [5] it was 3.01% (active); in [6] it was -16.8% (active). Besides, the growth in assay [8] is 0.0627% (active); in assay [9], 6.54% (active).
In the case of `CC(=O)Nc1cccc(Nc2nc(N[C@@H](C)c3ccccc3)c3ccccc3n2)c1`, the growth in assay [1] was 20.6%; in assay [2], 6.42% (active); in assay [3], 53.7%; in assay [4], 33.9%; in [5] it was 2.67% (active); in [6] it was 13.1%. The growth was 19.9% in assay [7], 3.67% (active) in assay [8] and -12.3% (active) in assay [9].
Consider `COc1ccccc1C(=O)Nc1cccc2c1C(=O)C(=O)C=C2`, for which the growth in assay [1] is 85.5%; in assay [2] it was 99.9%; in assay [3], 112%; in assay [4] it was 94.8%; in assay [5], 103%; in assay [6], 113%. The growth in [7] is 88.7%; in assay [8], 92.2%; in assay [9], 71.5%.
With `CC1(C)CC[C@]2(C(=O)N3CCOCC3)CC[C@]3(C)C(=CC[C@@H]4[C@@]5(C)C/C(=C/c6ccccn6)C(=O)C(C)(C)[C@@H]5CC[C@]43C)[C@@H]2C1`, the growth in assay [1] was 60.2%; in assay [2], 76.2%; in [3] it was 103%; in assay [4] it was 78.5%; in assay [5] it was 54.9%; in assay [6], 51.1%. Moreover, the growth in assay [7] is 54.5%; in assay [8] it was 64.4%; in assay [9], 74.2%.
For `CC1(C)[C@@H](O)CC[C@]2(C)[C@H]3CC[C@@H]4[C@H]5[C@H](C(=O)/C=C\c6ccncc6)CC[C@]5(O)CC[C@@]4(C)[C@]3(C)CC[C@@H]12`, the growth was 49.2% in [1]; 27.8% in assay [2]; 93.4% in [3]; 89.9% in assay [4]; 62.9% in [5]; 91.9% in assay [6]. Further, the growth in assay [8] was 35.3%; in assay [9] it was 91%.
For the molecule `CCNC(=O)N1CCc2cc(OC)c(OCCc3ccc(OC)nc3)cc2C1c1ccc(C)cc1C` (stereo not given), the growth in assay [1] was 13%; in assay [2] it was 33.2%; in [3] it was 38%; in assay [4], 21.8%; in [5], 1.74% (active); in assay [10], -34% (active). For the same molecule, the growth in [7] is 4.74% (active); in [8] it was 6.15% (active); in assay [9], 7.67% (active).

Source of the values: PubChem BioAssay (NCI).
